Screening results: PubChem BioAssay, National Center for Advancing Translational Sciences (NCATS)
The sample as a whole holds a higher share of hits than the screen did.
DT40 TDP1 CPT = growth inhibition of DT40 Tdp1-/-;hTDP1 cells with camptothecin (screen for TDP1 inhibitors); chicken DT40 Tdp1-/-;hTDP1 cells + 20 nM CPT, ATP luminescence, 48 h; Potency, µM (top dose mostly 46.2 µM), without a hit: top-dose activity change, negative = growth inhibition, most hits filed as inhibitors; 420,000 tested, 12% active; also: potency is read from the fitted curve at half-maximal effect; nearly all actives have a fitted effect of over 55% in size
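Chicken DT40 Tdp1-/- cells stably complemented with human TDP1 were seeded at 400 cells/well in medium containing 20 nM camptothecin, exposed to pin-transferred compounds, and grown at 37 °C for at least 48 hr. Viability was read as ATP luminescence.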
IL1B secr inh = inflammasome signaling inhibition, IL-1 beta readout. THP-1 LPS/ATP IL-1B secretion, AlphaLISA, 16 h; active compounds read low. activity change, % at 57.5 µM. 360,000 tested, 4.7% active; in the data active = activity change below about -50%; inconclusive = mostly about -30% to -49%
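THP-1 cells pretreated 1 hr with compounds (up to 57.5 uM final), then stimulated with LPS (250 ng/mL final) plus ATP (1.25 mM final); secreted IL-1B measured by AlphaLISA after 16 hr, decreased signal indicating inhibition.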
DT40 TDP1 no CPT = qHTS for Inhibitors of human tyrosyl-DNA phosphodiesterase 1 (TDP1): qHTS in cells in absence of CPT; Potency, µM (top dose mostly 46.2 µM), inactives show top-dose activity change, negative = growth inhibition, actives largely listed as inhibitors; DT40 Tdp1-/- hTDP1 cells, no CPT, ATP luminescence, 48 h; 420,000 tested, 15% active; also: potency is read from the fitted curve at half-maximal effect; nearly all actives have a fitted effect of over 55% in size
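Camptothecin absent (DMSO only). Human TDP1-complemented DT40 knockout cells, 400 cells/well, 37 °C for minimum 48 hr; ATP measured via CellTiter-Glo, 30 min dark incubation, luminescence.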
ALOX12 inh = inhibitors of human 12S-lipoxygenase ALOX12 | Potency, µM (doses to about 108 µM), without a hit: at the highest dose activity change, negative = inhibition, usual class: inhibitors | AID 1671190 | purified 12hLO, xylenol orange hydroperoxide absorbance | 580,000 tested, 1.1% active; also: potency is read from the fitted curve at half-maximal effect
Target sequence (P18054 whole entry, looked up): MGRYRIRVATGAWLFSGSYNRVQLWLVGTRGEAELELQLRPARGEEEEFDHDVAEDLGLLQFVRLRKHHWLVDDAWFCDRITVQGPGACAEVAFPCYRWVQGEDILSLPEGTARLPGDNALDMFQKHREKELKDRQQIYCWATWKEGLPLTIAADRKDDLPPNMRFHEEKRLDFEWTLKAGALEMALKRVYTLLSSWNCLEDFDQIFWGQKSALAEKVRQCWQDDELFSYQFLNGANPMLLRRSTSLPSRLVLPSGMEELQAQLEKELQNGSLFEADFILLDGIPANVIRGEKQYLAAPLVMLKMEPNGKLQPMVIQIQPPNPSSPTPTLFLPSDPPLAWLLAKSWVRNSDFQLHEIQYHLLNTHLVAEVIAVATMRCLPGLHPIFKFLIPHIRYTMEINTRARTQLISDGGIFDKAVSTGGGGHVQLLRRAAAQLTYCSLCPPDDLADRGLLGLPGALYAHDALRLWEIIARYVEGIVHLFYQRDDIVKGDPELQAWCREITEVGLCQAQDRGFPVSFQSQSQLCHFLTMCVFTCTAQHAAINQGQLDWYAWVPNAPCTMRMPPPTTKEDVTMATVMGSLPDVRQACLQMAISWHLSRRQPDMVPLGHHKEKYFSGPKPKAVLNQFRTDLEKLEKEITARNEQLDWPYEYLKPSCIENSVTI
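Purified human 12hLO at 150 nM in 25 mM Hepes, 0.01% Triton X-100, pH 7.0, preincubated 15 min at room temperature with compound. Reaction started with 40 uM arachidonic acid, 30 min at room temperature. Hydroperoxide measured by Fe-xylenol orange, 573/405 nm absorbance ratio.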
HT1080 IDH1KD tx = HT-1080 IDH1 knockdown cell toxicity (counter line); HT-1080 IDH1 knockdown viability, ATP luminescence, 48 h; Potency, µM (highest dose often 46.1 µM), without a hit: at the top dose activity, negative = toxicity, hits mostly cytotoxic; 360,000 tested, 2% active; AID 686971;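 also: potency is read from the fitted curve at half-maximal effect; 0% = DMSO wells and -100% = cell-free medium wells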
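IDH1KD HT-1080 cells, 750/well, RPMI + 5% FBS; compound pinned after 2 h settling; 48 h, 37 °C; CellTiter-Glo luminescence; % activity normalised to DMSO and no-cell wells; curves fitted, classed by r2 and efficacy.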
HT1080NT lethal = kills 2HG-producing HT-1080-NT fibrosarcoma cells; HT-1080-NT fibrosarcoma viability, CellTiter-Glo ATP luminescence, 48 h; Potency, µM (top dose mostly 46.1 µM), for the others: at the top dose activity, negative = less viability, most hits filed as cytotoxic; 360,000 tested, 1.6% active;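 also: NT is the 2HG producing partner of a matched IDH1 knockdown line; potency is read from the fitted curve at half-maximal effect; 0% = DMSO-treated cells and -100% = media-only wells without cells; nearly all actives have a fitted effect of over 55% in size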
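A 48-hour cytotoxicity screen used HT-1080-NT cells plated 2 hours before compound delivery. ATP-based CellTiter-Glo luminescence measured viability, normalized to DMSO and no-cell controls.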
The depositor's hits bear a star; ? = inconclusive; / = no result shown; [ ] = dose if it differs, or a comment. Unless noted, calls follow the shape of the dose curve; as a rule, active = well fitted curve in the direction sought with a large enough effect; inconclusive = small, poorly fitted or top-dose-only effect, or another doubt; inactive = no such curve, though single readings can be large; an effect the other way counts as inactive or inconclusive. Unless noted, % is scaled to controls: 0 for no effect and ±100 for the full control effect.

SMILES	DT40 TDP1 CPT	IL1B secr inh	DT40 TDP1 no CPT	ALOX12 inh	HT1080 IDH1KD tx	HT1080NT lethal
CC(C)Oc1ccc(NC(=O)c2cc3cc(Br)ccc3oc2=O)cc1	/	/	/	3%	/	/
CCN1/C(=C\C(=S)Nc2ccccc2)Sc2ccccc21	3.7µM*	-97*	3.3µM*	32µM*	9.2µM*	15µM*
CNc1c(Br)cc(/C=C2\C=Cc3ccccc32)cc1Br	-9%	/	?	/	/	/
COc1ccc(NC(=O)c2ccco2)cc1NC(=O)COc1ccc(Cl)cc1C	10µM*	/	9.2µM*	?	/	/
CC(C(=O)NNS(=O)(=O)c1cccc(C(F)(F)F)c1)n1nnc(N2CCOCC2)n1 (stereo not drawn)	-3%	40	-15%	3.5µM*	12%	?
CSc1ccccc1NC(=O)c1cc(-c2cccnc2)nc2ccc(Br)cc12	?	?	21µM*	0%	2%	-4%
S=C1NC2=C(CCC/C2=C\c2ccc(Cl)cc2)C(c2ccc(Cl)cc2)N1 (stereo not drawn)	?	-26	23µM*	25µM*	-23%	?
CCNc1nc2c(s1)C(c1cccnc1)CC(=O)N2 (stereo not drawn)	/	/	/	-10%	/	/
COCc1c(Br)c(C)nc2sc3c(=O)n(-c4cccc(Br)c4)nnc3c12	-2%	/	0%	-8%	/	/
Cc1cccc(C(=O)Nc2ccc(C(=O)/C=C/c3cccnc3)cc2)c1	5.2µM*	-78*	4.6µM*	?	18µM*	?
C[C@H]1CNC(=O)c2c(C(=O)NC3CCN(C(=O)OC(C)(C)C)CC3)ncn21	-10%	-17	3%	-6%	-3%	3%
CNC(=S)N1CCC(Cc2ccccc2)CC1	-1%	-5	-3%	395%	5%	14%
COc1cccc(-c2nc(C#N)c(N3CCN(C(=O)c4cccs4)CC3)o2)c1	/	/	/	23%	/	/
O=C(CN1CCN(c2ccccc2O)CC1)Nc1ccc2c(c1)OCCCO2	-3%	-50*	13%	8%	15%	2%[9.24 µM]
NC(=O)c1nnn([C@H]2CCN3C(=O)[C@@H](Cc4ccccc4)NC(=O)[C@@H]3C2)c1C(N)=O	/	/	/	21%[176 µM]	/	/
O=C(Cc1n[nH]c(=O)c2ccccc12)Nc1ccc(S(=O)(=O)N2CCCC2)cc1	/	/	/	-28%	/	/
CCCc1nn(C)c2c(=O)[nH]c(-c3cc(S(=O)(=O)Nc4ccc(C)cc4C)ccc3OCC)nc12	/	/	/	-3%	/	/
COc1ccc(OC)c(NC(=O)C2(C)CCN2Cc2ccc(OC)c3ccccc23)c1 (stereo not drawn)	?	28	?	-9%	?	-20%
CNc1ccc(N=Nc2cccc3ncccc23)cc1	?	-54*	?	-22%	-6%	-8%
Cc1cc(C(=O)CSc2n[nH]c(C(C)C)n2)c(C)n1C1CC1	/	/	/	-3%	/	/
COc1cccc(Oc2ccc(N/C=C/C(=O)c3ccc(Cl)cc3)cc2)c1	/	/	/	-15%	/	/
COc1ccc(N2CCN(CCNC(=O)Nc3ccc(C)c(Cl)c3)CC2)cc1	23µM*	-30	16µM*	14%	?	-23%
Cc1nn(-c2ccc(F)cc2)c(Oc2ccccc2F)c1CCC(=O)N(C)C(C)C	/	/	/	11%	/	/
Cc1ccc(OCC(=O)Nc2cc(-c3nc4ccccc4[nH]3)ccc2C)c(C)c1	/	/	/	-21%	/	/
O=C(CN1c2ccccc2Sc2ccccc21)N/N=C/c1ccc(Cl)cc1Cl	?	-21	18µM*	0%	19%	-2%
SMILES	DT40 TDP1 CPT	IL1B secr inh	DT40 TDP1 no CPT	ALOX12 inh	HT1080 IDH1KD tx	HT1080NT lethal
Oc1ccc(/C=N/Nc2ccnc3cc(Cl)ccc23)cc1O	13µM*	80	13µM*	?	?	?
CC1(C(=O)NCc2ccccc2)Cc2c(-c3ccc(C(N)=O)cc3)ccnc2O1 (stereo not drawn)	1.6µM*	44	2.1µM*	-3%	1.5µM*	?
COc1ccc(-c2cn(CC3CCCCC3)nn2)cc1	-13%	3	3%	2%	10%	-9%
COc1ccccc1-c1cc(NC=O)c2ncc(-c3ccc(F)cc3)n2c1	13µM*	-23	18µM*	?	18µM*	?
CC1=C(C(=O)N2CCCCCC2)CC(CC(=O)NCCCN(C)C)C(=O)N1Cc1ccc(C(C)(C)C)cc1 (stereo not drawn)	8.3µM*	/	?	-2%	?	?
Cc1cccc(-n2ncc3c2CCCC3NC(=O)c2cccs2)c1C (stereo not drawn)	?	1	18µM*	-7%	-27%	-12%
CN(C)CC(O)COc1ccc(NC(=O)Nc2ccc(F)cc2)cc1 (stereo not drawn)	/	/	/	-7%	/	/
COC(=O)[C@@]12C[C@@H](CC(=O)NCc3cccs3)C(=O)N(Cc3ccco3)C1=CCC(C)(C)C2	?	?	18µM*	?	-1%	-3%
COc1ccc(NC(=O)c2cccc(NC(=O)C(C)C)c2)c([N+](=O)[O-])c1	?	1	16µM*	-5%	-4%	4%
CNCC(C)COc1ccccc1OCc1ccccc1 (stereo not drawn)	?	-7	?	-17%	-20%	-12%
COc1ccc([C@H]2C[C@@H](O)[C@@H](O)[C@@H]2NCc2cccc(OC)c2)cc1	/	/	/	7%[176 µM]	/	/
CC(C)(C)NC(=O)c1ccc(NC(=O)c2cc(=O)[nH]c3ccccc23)cc1	/	/	/	25%	/	/
CCOc1cc(/C=C/C(=O)c2ccc(Cl)c(Cl)c2)ccc1O	/	/	/	6.3µM*	/	/
COc1ccc(N(C(=O)c2cccs2)S(=O)(=O)c2ccc3c(c2)oc(=O)n3C)cc1	/	/	/	6%	/	/
COC(=O)c1ccc(NC(=S)NCCc2ccc(OC)cc2)cc1	?	-21	3.7µM*	-12%	-8%	-7%
COc1ccc(NC(=O)CN2C(=O)CC(c3ccc(C)c(C)c3)=Nc3ccccc32)cc1OC	?	/	?	-8%	/	/
Cc1cccc(N/C(=N/S(=O)(=O)c2ccccc2)c2ccccc2)n1	?	-6	1%	207%	7%	17%
